LRH-1 inv ag: suppresses constitutive activity of human LRH-1 | O00482 | HEK293T StAR-luciferase reporter, LRH-1 transfected, 24 h | inhibition, % at 3.6 µM | 0.13% of 360,000 active | AID 602396;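 active = inhibition above the mean inhibition of all tested compounds plus 3 SD, cut at about 73% in these data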
NCOA1 inh: inhibitors of human steroid receptor coactivator 1 (SRC1) | inhibition, % at 3.6 µM | 0.12% of 360,000 active | HEK293 GAL4-SRC1 luciferase reporter, luminescence | Q15788;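 active = inhibition above the campaign mean plus 3 SD, with each screening campaign given its own cutoff, cut at about 60% in these data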
COUP-TFII inh: inhibitors of human COUP-TFII (NR2F2) | P24468 | HEK293T NGFI-A luciferase reporter, luminescence | inhibition, % at 8.6 µM | 0.7% of 370,000 active;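 active = inhibition above a per-plate cutoff, mean inhibition of test wells between control levels plus 3 SD, cut at about 38% in these data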;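 note: cells cotransfected with COUP-TFII expression vector driving the NGFI-A reporter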
Gli-Sufu antag: Gli-Sufu pathway antagonism; 0.74% of 340,000 active; inhibition, % at 5 µM; Sufu-KO-LIGHT fibroblasts, Gli luciferase reporter luminescence;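 active = inhibition above about 55%, limit read from the data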
SRC3 inh: inhibits human SRC3 coactivator; 0.17% of 360,000 active; inhibition, % at 3.6 µM; Q9Y6Q9; HEK293 GAL4-SRC3 luciferase reporter, luminescence; AID 588352;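 active = inhibition above a per-campaign cutoff, the mean of all compounds plus 3 SD, cut at about 60% in these data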;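 note: higher means less SRC3-driven luciferase light from the GAL4 reporter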
Target sequence (Q9Y6Q9 whole entry, looked up, the tested form may be a part): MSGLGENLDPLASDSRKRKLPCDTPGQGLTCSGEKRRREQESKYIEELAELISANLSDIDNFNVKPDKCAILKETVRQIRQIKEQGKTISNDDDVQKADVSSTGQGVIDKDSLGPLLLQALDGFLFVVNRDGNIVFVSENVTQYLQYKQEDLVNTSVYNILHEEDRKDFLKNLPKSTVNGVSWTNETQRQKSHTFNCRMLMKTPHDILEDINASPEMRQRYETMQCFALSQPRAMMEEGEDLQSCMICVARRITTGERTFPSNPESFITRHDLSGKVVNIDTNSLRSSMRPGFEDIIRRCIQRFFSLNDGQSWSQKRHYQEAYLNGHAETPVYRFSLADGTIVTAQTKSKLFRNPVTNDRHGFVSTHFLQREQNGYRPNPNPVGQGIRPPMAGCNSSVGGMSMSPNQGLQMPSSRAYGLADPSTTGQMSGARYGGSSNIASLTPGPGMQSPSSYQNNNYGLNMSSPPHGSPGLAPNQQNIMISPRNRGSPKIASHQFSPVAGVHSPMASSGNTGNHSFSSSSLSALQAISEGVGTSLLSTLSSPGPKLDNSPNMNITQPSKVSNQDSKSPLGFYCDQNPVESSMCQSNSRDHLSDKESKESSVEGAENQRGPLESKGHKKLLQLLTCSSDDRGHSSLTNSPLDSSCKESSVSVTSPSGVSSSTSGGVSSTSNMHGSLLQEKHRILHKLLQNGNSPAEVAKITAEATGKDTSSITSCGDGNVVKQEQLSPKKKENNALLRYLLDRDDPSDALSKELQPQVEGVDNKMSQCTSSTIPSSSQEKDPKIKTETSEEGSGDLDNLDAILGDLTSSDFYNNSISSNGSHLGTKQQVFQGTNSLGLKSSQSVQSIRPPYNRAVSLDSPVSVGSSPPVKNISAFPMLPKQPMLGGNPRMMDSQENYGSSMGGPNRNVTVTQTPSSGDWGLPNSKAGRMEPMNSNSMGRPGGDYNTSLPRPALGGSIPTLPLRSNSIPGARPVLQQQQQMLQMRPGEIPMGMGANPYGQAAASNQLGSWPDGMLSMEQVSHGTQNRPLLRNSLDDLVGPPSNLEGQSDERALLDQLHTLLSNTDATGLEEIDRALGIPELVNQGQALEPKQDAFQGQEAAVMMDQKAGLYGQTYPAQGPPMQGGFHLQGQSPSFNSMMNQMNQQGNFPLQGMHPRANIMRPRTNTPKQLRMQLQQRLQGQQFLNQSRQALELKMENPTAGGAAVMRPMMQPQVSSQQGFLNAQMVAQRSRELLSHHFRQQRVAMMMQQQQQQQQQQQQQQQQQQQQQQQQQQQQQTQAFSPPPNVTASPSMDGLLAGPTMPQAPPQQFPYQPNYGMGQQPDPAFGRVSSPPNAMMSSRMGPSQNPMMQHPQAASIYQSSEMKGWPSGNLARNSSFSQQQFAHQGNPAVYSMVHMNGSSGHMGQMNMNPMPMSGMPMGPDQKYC
NCOA2 inhibitor: inhibits human steroid receptor coactivator 2 | Q15596 | HEK293 GAL4-SRC2 luciferase reporter, luminescence | inhibition, % at 9 µM | 0.17% of 370,000 active | AID 651957;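 active = inhibition above the mean inhibition of all tested compounds plus 3 SD, set per campaign, cut at about 52% in these data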
Of the large screens only hits and unclear results are named; the others gave an inactive call. In the library only some 1.2% were active in any assay of this set; here they are far more common.

CC[n+]1c(/C=C/N(C)c2ccccc2)n(-c2ccccc2)c2ccc(-c3nc4ccccc4s3)cc21	LRH-1 inv ag 90.2, NCOA1 inh 82.0, Gli-Sufu antag 90.7, SRC3 inh 83.0 (no result: COUP-TFII inh, NCOA2 inhibitor)
CCOc1ccc(Nc2ncnc3ccc([N+](=O)[O-])cc23)cc1	NCOA1 inh 69
Nc1cc2ccncc2c2ccccc12	NCOA1 inh 67
Cc1ccc(-n2nc3c(=O)n(C(C)C(=O)NCc4ccco4)nc(C)c3c2C)cc1 (stereo not drawn)	none
Cc1cccc(C)c1NS(=O)(=O)c1ccc(-c2cnc(C3CC3)o2)cc1	Gli-Sufu antag 57.1
CCc1ccc(-c2nc(CSCC(=O)NC3CC3)c(C)o2)cc1	Gli-Sufu antag 79.6, NCOA2 inhibitor 55.7
COC(=O)[C@]12C[C@H](CC(=O)NCCCN3CCCC3=O)C(=O)N(Cc3ccccc3)C1=C[C@H](C(C)(C)C)O[C@@H]2C	none (no result: LRH-1 inv ag, NCOA1 inh, Gli-Sufu antag, SRC3 inh)
ClC1=C(Cl)C(Cl)=C(Cl)C1=C/C=C/c1ccccc1	Gli-Sufu antag 79
CC1=NC2=CC=CC3=NC(C(Cl)(Cl)Cl)=NC(=N1)N23	none (no result: LRH-1 inv ag, NCOA1 inh, Gli-Sufu antag, SRC3 inh)
Cc1ccc(C(=O)C(c2ccccc2)N2Cc3ccccc3C2=N)cc1 (stereo not drawn)	Gli-Sufu antag 55.7 (no result: COUP-TFII inh, NCOA2 inhibitor)
COCC#Cc1ccc2c(c1)O[C@H](CN(C)C(=O)c1ccccc1)[C@@H](C)CN([C@H](C)CO)S2(=O)=O	none (no result: LRH-1 inv ag, NCOA1 inh, Gli-Sufu antag, SRC3 inh)
CCOc1ccc(C(=O)C(CCC(CN(C)C)C(=O)c2ccc(OCC)cc2)CN(C)C)cc1 (stereo not drawn)	LRH-1 inv ag 88
CCC(C)N(C(=O)Cn1nc(Cc2ccncc2)c2ccccc2c1=O)C(C)CC (stereo not drawn)	none (no result: LRH-1 inv ag, NCOA1 inh, Gli-Sufu antag, SRC3 inh)
CCc1ccc(Nc2n[n+](-c3ccccc3)c(-c3cccc(C)c3)s2)cc1	Gli-Sufu antag 70
CC(=NNC(=S)N1CC2CCC(CC2)C1)c1ccccn1	none (no result: Gli-Sufu antag)
O=C(Nc1ccc(N2CCCCC2)cc1)c1ccccn1	NCOA1 inh 64, Gli-Sufu antag 64, SRC3 inh 71 (no result: COUP-TFII inh, NCOA2 inhibitor)
O=C(CC1(O)C(=O)Nc2ccccc21)c1ccccc1 (stereo not drawn)	none
O=C(Nc1ccc(S(=O)(=O)N2CCCC2)cc1)c1cnccn1	none
Cc1ccc(C)c(NC(=O)Cn2cc(C(=O)C3CC3)c3ccccc32)c1	none
CCCCCCCCCCOC(=O)Cn1c(COc2ccccc2C)[n+](C)c2ccccc21	Gli-Sufu antag 85 (no result: COUP-TFII inh, NCOA2 inhibitor)
C=CCN=C1NN=C(c2cc(C)n(CC=C)c2C)CS1	NCOA1 inh 71, COUP-TFII inh 77, Gli-Sufu antag 71, SRC3 inh 70, NCOA2 inhibitor 58
Cc1ccc(NC2=C/C(=N/S(=O)(=O)c3cccs3)c3ccccc3C2=O)cc1	Gli-Sufu antag 60, SRC3 inh 73
COc1ccc(NC(=O)C(Cl)=C(Cl)Cl)cn1	none
Cc1ccc(S(=O)(=O)/N=C2/C=C(Sc3ncn[nH]3)C(=O)c3ccccc32)cc1	LRH-1 inv ag 97, NCOA1 inh 91, SRC3 inh 94 (no result: COUP-TFII inh, NCOA2 inhibitor)
Oc1ccc(CN2CCc3ccccc3C2)c2cccnc12	Gli-Sufu antag 84.3
CC(=O)N(Cc1ccc(F)cc1)C1=C(NCCc2ccccc2)C(=O)c2ccccc2C1=O	COUP-TFII inh 55.4, Gli-Sufu antag 74.9
CCOC(=O)N1CCN(C(=O)CSCC(=O)Nc2nc(-c3ccc(OC)cc3)cs2)CC1	none
C=C1[C@@H](O)[C@@H]2O[C@]3(CC[C@H](/C=C/[C@@H](C)[C@@H]4CC(C)=CC5(O[C@H](C[C@@](C)(O)C(=O)OC)CC[C@H]5O)O4)O3)CC[C@H]2O[C@@H]1[C@@H](O)C[C@H](C)[C@H]1OC2(CCCCO2)CC[C@H]1C (stereo partly drawn)	Gli-Sufu antag 90.2 (no result: LRH-1 inv ag, NCOA1 inh, COUP-TFII inh, SRC3 inh, NCOA2 inhibitor)
CN1CCCCC(NC(=O)c2ccc(F)c(F)c2)C1=O (stereo not drawn)	none (no result: LRH-1 inv ag, NCOA1 inh, Gli-Sufu antag, SRC3 inh)
Nn1c(SCC(=O)N2c3ccccc3Sc3ccc(Cl)cc32)nnc1-c1cc(-c2ccc(F)cc2)n[nH]1	none (no result: LRH-1 inv ag, NCOA1 inh, Gli-Sufu antag, SRC3 inh)
O=C(CCCc1ccccc1)NCCc1ccccc1	none
Cc1ccc(S(=O)(=O)/N=C2\C=C(Nc3ccc(O)cc3)C(=O)c3ccccc32)cc1	LRH-1 inv ag 95, NCOA1 inh 90, Gli-Sufu antag 94, SRC3 inh 92 (no result: COUP-TFII inh, NCOA2 inhibitor)
Cc1csc2c(N3CCN(S(=O)(=O)c4ccc(Cl)cc4)CC3)ncnc12	none
CC(=O)c1sc(NC(=O)C2(F)C(F)(F)C(F)(F)C(F)(F)C(F)(F)C2(F)F)nc1C	Gli-Sufu antag 75
C[C@H]1COc2cc(Br)ccc2S(=O)(=O)N1Cc1cn(CC2CCCCC2)nn1	none (no result: LRH-1 inv ag, NCOA1 inh, Gli-Sufu antag, SRC3 inh)
COc1cccc2c1C(=O)c1c(O)c3c(c(O)c1C2=O)C[C@@](O)(C(=O)CO)C[C@@H]3OC1CC(N)C(O)C(C)O1 (stereo partly drawn)	LRH-1 inv ag 78, Gli-Sufu antag 91
CCN(CC(=O)Nc1ccc(OC)cc1)C(=O)CSCC(=O)Nc1cc(C)on1	SRC3 inh 79.1
C(=N\Nc1nc2ccccc2[nH]1)/c1cccc2cccnc12	Gli-Sufu antag 67, SRC3 inh 62
Fc1ccc(Nc2ncnc3sccc23)cc1	none
CC(=NNC(=S)N1CC2CCC(CC2)C1)c1cnccn1	NCOA1 inh 76.6, SRC3 inh 77.8
CCN1CCN(C(=S)c2ccc(-c3ccccc3)cc2)CC1	NCOA2 inhibitor 71
CC(=NNC(=S)N1CCN(C2CCCCCC2)CC1)c1ccccn1	NCOA1 inh 72.8, Gli-Sufu antag 65.0, SRC3 inh 68.8
Cc1cc(N2CCN(CC(C)(C)O)C[C@@H]2C)ccc1N1CCN(CC(C)(C)O)[C@@H](C)C1	none (no result: LRH-1 inv ag, NCOA1 inh, Gli-Sufu antag, SRC3 inh)
COc1ccccc1-c1nnc(Sc2nc([N+](=O)[O-])nn2C)o1	LRH-1 inv ag 75.3, NCOA1 inh 64.3, SRC3 inh 73.2, NCOA2 inhibitor 64.6
O=[N+]([O-])c1ccc(CN2CCOCCOCCN(Cc3ccc([N+](=O)[O-])cc3Cl)CCOCC2)c(Cl)c1	none (no result: LRH-1 inv ag, NCOA1 inh, Gli-Sufu antag, SRC3 inh, NCOA2 inhibitor)
CCOC(=O)C1=C(C(=O)OCC)C2N(Cc3ccc(C(F)(F)F)cc3)c3ccccc3[C@@]23C[C@@H](C(=O)OC)N(S(=O)(=O)c2ccccc2C)C3=N1 (stereo partly drawn)	none (no result: LRH-1 inv ag, NCOA1 inh, Gli-Sufu antag, SRC3 inh)
O=C(C=Cc1ccc(OCc2ccccc2)cc1)c1c(F)cccc1F	none (no result: LRH-1 inv ag, NCOA1 inh, Gli-Sufu antag, SRC3 inh)
COCCN=C1NN=C(c2cc(C)n(CC3CCCO3)c2C)CS1 (stereo not drawn)	none
Cc1[nH]nc2c1C(c1ccc(Br)cc1)N(Cc1ccccc1)C2=O (stereo not drawn)	none (no result: LRH-1 inv ag, NCOA1 inh, Gli-Sufu antag, SRC3 inh)
COc1cc(OC)cc(C(C)c2ccc(-c3ccccc3)cc2)c1 (stereo not drawn)	none (no result: LRH-1 inv ag, NCOA1 inh, Gli-Sufu antag, SRC3 inh, NCOA2 inhibitor)
CCCCCCCCCCOC(=O)Cn1c(COc2ccc(Cl)cc2)[n+](C)c2ccccc21	Gli-Sufu antag 68
O=C(Nc1cccnc1)c1ccc(Cl)c(S(=O)(=O)N2CCc3ccccc32)c1	none
Cc1nc2c(o1)C(=O)c1ccccc1C2=Nc1ccccc1	SRC3 inh 77
Nc1[nH]c(C(=O)c2ccccc2)c(-c2ccc(O)cc2)c1C(=O)NCCc1c[nH]c2ccccc12	none (no result: LRH-1 inv ag, NCOA1 inh, Gli-Sufu antag, SRC3 inh, NCOA2 inhibitor)
COc1cccc2c1C(=O)c1c(O)c3c(c(O)c1C2=O)C[C@@](O)(C(=O)CO)C[C@@H]3O[C@H]1C[C@H](N)[C@H](O)[C@H](C)O1	LRH-1 inv ag 98
c1ccc(-c2cccc(-c3ccccn3)n2)nc1	LRH-1 inv ag 97.6, NCOA1 inh 80.6, Gli-Sufu antag 85.2, SRC3 inh 83.6 (no result: COUP-TFII inh, NCOA2 inhibitor)
COc1ccc(C(=O)NCC(=O)OCc2c(Cl)cccc2Cl)cc1OC	SRC3 inh 66
COc1ccccc1CC(=O)NC1CC1	none (no result: Gli-Sufu antag)
FC(F)(F)c1ccc(Sc2nnc(-c3cccs3)n2CC2CCCO2)nc1 (stereo not drawn)	none
COC(C(=O)C(O)C(C)O)C1Cc2cc3cc(OC4CC(OC5CC(O)C(O)C(C)O5)C(O)C(C)O4)c(C)c(O)c3c(O)c2C(=O)C1OC1CC(OC2CC(OC3CC(O)C(OC)C(C)O3)C(O)C(C)O2)C(O)C(C)O1 (stereo not drawn)	LRH-1 inv ag 97.8, NCOA1 inh 74.5, SRC3 inh 85.9

High-throughput results: PubChem, several laboratories
